Source: PubChem BioAssay (National Center for Advancing Translational Sciences (NCATS))
Eya2 inh = Eya2 (human) phosphatase inhibition; 330,000 tested, 0.006% active; recombinant Eya2, OMFP fluorescence dephosphorylation (OMFP is methylfluorescein phosphate); O00167; Potency, µM (top dose mostly 76.9 µM), without a hit: at the top dose activity, negative = inhibition, actives largely listed as inhibitors; note: potency is the fitted concentration of half-maximal effect; % is set by controls: 0 for no effect and ±100 for the full control effect
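Eya2 (0.2 uM) preincubated 10 min at ambient with compound, then OMFP substrate added at 50 uM; 10 min reaction in 50 mM HEPES pH 7.5, 50 mM NaCl, 5 uM MgCl2, 0.05% BSA, 1 mM DTT. Fluorescence read at Ex 485/Em 525 nm.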
L3MBTL1 inh-1 = blocks human L3MBTL1 | AlphaScreen L3MBTL1–H3K9me1 peptide binding | AID 485360 | 230,000 tested, 0.66% active | Potency, µM (highest dose often 57.1 µM), for the others: at the top dose activity, negative = inhibition, most hits filed as inhibitors | Q9Y468; note: potency is the fitted concentration of half-maximal effect; % is set by controls: 0 for no effect and ±100 for the full control effect; nearly all actives have a fitted effect of over 60% in size
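Displacement of a biotinylated histone H3(1-15) peptide monomethylated at Lys9 (75 nM) from L3MBTL1 (50 nM) was measured by AlphaScreen after a 30 min room-temperature compound incubation; cefsulodin titration served as intraplate control.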
CtBP-E1A inh = blocks the CtBP interaction with E1A; 340,000 tested, 0.49% active; AID 651724; activity change, % (test concentration not listed); AlphaScreen GST-E1A/His-CtBP binding, 1536-well; hits give low values; in the data active = activity change below about -65%; inconclusive = mostly about -30% to -63%; note: % is set by controls: 0 for no effect and ±100 for the full control effect
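Steps: dispense buffer (Tris pH 8.0, NaCl 300 mM, TCEP 1 mM, BSA, Tween 20); add 5X protein mix (GST-E1A, His-CtBP, 125 nM each); pin 23 nL compound; 2 h at 37 °C, dark; add 5X beads (50 ug/mL); 1 h; read.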
Six1-Eya2 blk = blocks human Six1 binding to Eya2; Q15475+O00167; AlphaScreen GST-Six1/His-Eya2 binding, biochemical; hits give low values; activity change, % (test concentration not listed); 360,000 tested, 0.56% active; in the data active = activity change below about -65%; inconclusive = mostly about -30% to -63%; note: % is set by controls: 0 for no effect and ±100 for the full control effect
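AlphaScreen with GST-Six1 and His-Eya2 (5X mix: 250 nM and 500 nM), glutathione donor and nickel acceptor beads; buffer 50 mM Tris pH 8.0, 300 mM NaCl, 1 mM TCEP; 1 h at 37 C in the dark.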
CBFb-RUNX1 inh = inhibitors of human CBF-beta and RUNX1 interaction; 230,000 tested, under 10 active; Potency, µM (highest dose often 59.8 µM), for the others: at the top dose activity, negative = inhibition, actives largely listed as inhibitors; AlphaScreen CBFb-His/RUNX1-biotin binding, biochemical; AID 1477; note: % of control where 0% means no effect
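Interaction loss through any mechanism counts as activity. Pre-formed complex of His-CBF-beta and biotin-RUNX1 (30 nM apiece) is incubated with compound 15 min, then with 50 ng nickel and 50 ng streptavidin beads for 90 min before AlphaScreen detection.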
MBNL1-CUG inh = blocks human MBNL1 binding to CUG repeat RNA; Potency, µM (top dose mostly 57.5 µM), without a hit: top-dose activity change, negative = inhibition, actives largely listed as inhibitors; Q9NR56; TR-FRET MBNL1-His/biotin-(CUG)12 binding, 665/545 ratio; 280,000 tested, 0.036% active; AID 2675; active = well fitted inhibition curve with a large enough effect in the signal ratio, with a control signal flat, not every such curve was filed as active; inconclusive = small, poorly fitted or top-dose-only effect, or effect the other way, or a change in a side signal; inactive = no such curve, though single readings can be large or run the other way; the % refers to the signal ratio; note: potency is the fitted concentration of half-maximal effect; % is set by controls: 0 for no effect and ±100 for the full control effect
Target sequence (Q9NR56 whole entry, looked up): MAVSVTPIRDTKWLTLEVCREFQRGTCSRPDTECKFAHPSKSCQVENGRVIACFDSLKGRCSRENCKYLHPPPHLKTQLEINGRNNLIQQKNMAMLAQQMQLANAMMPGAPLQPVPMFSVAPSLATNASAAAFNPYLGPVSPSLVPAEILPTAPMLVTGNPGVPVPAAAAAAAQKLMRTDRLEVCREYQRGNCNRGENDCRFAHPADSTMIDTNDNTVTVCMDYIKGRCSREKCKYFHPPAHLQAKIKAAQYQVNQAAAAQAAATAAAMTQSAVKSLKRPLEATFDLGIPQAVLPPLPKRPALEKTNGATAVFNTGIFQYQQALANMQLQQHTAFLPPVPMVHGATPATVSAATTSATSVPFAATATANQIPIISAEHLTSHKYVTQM
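His-tagged MBNL1 binding to biotinylated (CUG)12 RNA was measured by TR-FRET using terbium anti-His antibody (0.055 ng/ul final) and streptavidin-XL665 (5 nM final). Compounds were titrated 92 nM to 58 uM; 60 min at room temperature.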
MBNL1 TRFRET = MBNL1-poly(CUG) RNA binding inhibition confirmed; shares compounds with MBNL1-CUG inh; TR-FRET MBNL1-His / biotin-(CUG)12 binding, 60 min; Potency, µM (titrated, usually from 57.6 µM), for inactives: top-dose activity change, negative = inhibition, actives largely listed as inhibitors; 140 tested, 50% active; AID 493199
MBNL1 AlphaScrn = MBNL1-CUG RNA binding inhibition, AlphaScreen validation; 140 tested, 30% active; AlphaScreen MBNL1-His / biotin-(CUG)12 binding; AID 493205; Potency, µM (top dose mostly 57.7 µM), for the others: at the top dose activity, negative = inhibition, hits mostly inhibitors; shares compounds with MBNL1-CUG inh
Menin-MLL HTRF = MBNL1-CUG RNA binding inhibitor counterscreen activity; 120 tested, 20% active; His-Menin/biotin-MLL peptide TR-FRET counterscreen; Potency, µM (titrated, usually from 57.6 µM), for the others: top-dose activity, negative = inhibition, hits mostly inhibitors; shares compounds with MBNL1-CUG inh
L3MBTL1 inh-2 = blocks human L3MBTL1 methyl-lysine binding; shares compounds with L3MBTL1 inh-1; L3MBTL1 methyl-lysine binding inhibition, biochemical qHTS; Potency, µM, usual class: inhibitors; 500 tested, 91% active; AID 540279; note: potency is the fitted concentration of half-maximal effect; nearly all actives have a fitted effect of over 70% in size
AlphaScreen ctr2 = AlphaScreen signal inhibition, L3MBTL1 hit counter-screen | Potency, µM (titrated, usually from 57.1 µM), inactives show at the highest dose activity change, negative = inhibition, usual class: inhibitors | 500 tested, under 10 active | shares compounds with L3MBTL1 inh-1 | AlphaScreen counterscreen, signal inhibition; note: potency is the fitted concentration of half-maximal effect; 0% is about no effect
Starred values were filed as active, the others as inactive; ? = inconclusive; nt = no result given; [ ] = remark or other dose. A selection: hits, their analogues and other compounds. The true share with any hit is near 0.89%. Unless noted, calls come from the whole dose curve; as a rule, active = well fitted curve in the direction sought with a large enough effect; inconclusive = small, poorly fitted or top-dose-only effect, or another doubt; inactive = no such curve, though single readings can be large; an effect the other way counts as inactive or inconclusive.

SMILES	Eya2 inh	L3MBTL1 inh-1	CtBP-E1A inh	Six1-Eya2 blk	CBFb-RUNX1 inh	MBNL1-CUG inh	MBNL1 TRFRET	MBNL1 AlphaScrn	Menin-MLL HTRF	others
Cc1cc(Nc2ccccc2)nc(NCc2ccccc2)n1	-14%	5%	0	6	-5%	40µM*	?	3.7µM*	-12%
O=c1[nH]c2ccccc2nc1-c1ccccc1	10%	-1%	-4	21	4%	?	nt	nt	nt
CCOC(=O)c1c(-c2ccco2)csc1NC(=O)COC(=O)c1cnc(C)cn1	-13%	32µM*	-2	-9	nt	nt	nt	nt	nt	L3MBTL1 inh-2=24*;AlphaScreen ctr2=0%
COc1ccc(C(=O)COC(=O)CCCC(=O)NC2CCCCC2)cc1	-1%	nt	3	0	nt	6%	nt	nt	nt
O=C(O)CN1C(=O)/C(=C/c2ccc(SCc3ccccc3)o2)SC1=S	18%	2.2µM*	-23	-18	?	?	nt	nt	nt	L3MBTL1 inh-2=4.7*;AlphaScreen ctr2=?
CCOC(=O)/C(=N\Nc1ccccc1Cl)N1CC(C)OC(C)C1 (stereo not drawn)	-1%	nt	-1	-13	5%	0.025µM*	-4%	-6%	-1%
NC(=NCc1ccc2c(c1)OCO2)NC(=O)c1ccccc1	11%	?	-10	-8	5%	nt	13µM*	13µM*	4%
COc1cccc(NC(=O)CN(C)C(=O)c2ccc(-c3ccccc3Cl)o2)c1	3%	nt	0	-3	nt	6%	nt	nt	nt
COc1ccc2c(CC(=O)NCc3ccc4c(c3)OCO4)coc2c1	5%	25µM*	-2	-12	-14%	-1%	nt	nt	nt	L3MBTL1 inh-2=27*;AlphaScreen ctr2=0%
O=C1Cc2ccccc2C(=O)N1Cc1ccccc1	-23%	nt	10	23	5%	25µM*	-9%	?	3%
CC1CC(C)CN(C(=O)COC(=O)CN2C(=O)c3ccccc3C2=O)C1 (stereo not drawn)	-1%	2%	8	10	nt	nt	nt	nt	nt
CC(=O)NCCc1nc2cc(NC(=O)c3ccc([N+](=O)[O-])cc3)ccc2n1C	-30%	nt	-12	4	nt	?	nt	nt	nt
O=C(Nc1ccc(Cl)c(Cl)c1)Nn1cnnc1	-3%	27%	5	-3	nt	7.9µM*	6.5µM*	12%	33µM*
O=C1CCCC(O)=C1N=Nc1ccc2c(c1)OCO2	-21%	-15%	-13	1	-16%	?	nt	nt	nt
COc1ccc(CC(=O)Oc2ccc(C)cc2Br)cc1OC	1%	nt	6	3	nt	16µM*	?	5.2µM*	16µM*
N#Cc1c(NC(=O)CSc2ncnc3sccc23)oc(-c2ccco2)c1-c1ccco1	6%[15.4 µM]	13µM*	?	?	?	47%	nt	nt	nt	L3MBTL1 inh-2=17*;AlphaScreen ctr2=-12%
COc1cccc(CSC(C(=O)O)c2ccccc2)c1 (stereo not drawn)	nt	nt	-1	-3	nt	nt	nt	nt	nt
CC1=CN2C(=N)/C(=C/c3ccc([N+](=O)[O-])o3)C(=O)N=C2S1	2%	35µM*	-25	?	?	?	nt	nt	nt	L3MBTL1 inh-2=13*;AlphaScreen ctr2=-9%
COc1ccc(CCNC(=O)C2CC(=O)N(c3ccc(C)cc3)C2)cc1OC (stereo not drawn)	-5%	nt	0	9	nt	-4%	?	-8%	1%
Cc1nc2ccccc2nc1N/N=C/c1ccc(O)cc1	-1%	-18%	-7	-23	-6%	nt	nt	nt	nt
c1cc(CN2CCCNCCNCCCNCC2)ccc1CN1CCCNCCNCCCNCC1	nt	nt	nt	nt	27%	nt	nt	nt	nt
OC[C@H]1O[C@@H](n2cnc3cncnc32)[C@H](O)[C@@H]1O	1%	nt	nt	nt	-1%	nt	nt	nt	nt
CCOC(=O)CCCCC(=O)c1[nH]c(=O)[nH]c1Cn1ccnc1	0%	-2%	-2	-1	3%	40µM*	41µM*	?	-3%
